About 2,000 (36%) of roughly 5,500 compounds were called active. Not shown: some 18% with an inconclusive outcome. No stated cut-off is given here; in the data, active means normalized growth mostly below about 0.91 (no sharp cut-off); inconclusive means no clear call, values can overlap the other calls; inactive means mostly above about 0.92. The list shows a part of the results.
Assay: chemical genetic growth profiling, strain panel (AID 1159580);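 further: tested at 20 µM; growth read once vehicle control cultures reached saturation at 30 °C; 1 = growth at the plate median or of vehicle wells; lower values mean less growth of the strain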
Settings: growth OD
[1] = S. cerevisiae deletion strains, locus YCL061C, strain MRC1, active compounds read low
[2] = S. cerevisiae deletion strains, locus YHR030C, strain SLT2, active compounds read low
[3] = S. cerevisiae deletion strains, locus YJL187C, strain SWE1, active compounds read low

Measured: normalized growth

Nc1nc(F)nc2c1ncn2[C@@H]1O[C@H](COP(=O)(O)O)[C@@H](O)[C@@H]1O
inactive: S. cerevisiae deletion strains, locus YAL021C, strain ccr4, active compounds read low 0.989 | S. cerevisiae deletion strains, locus YAL026C, strain drs2, active compounds read low 0.999 | S. cerevisiae deletion strains, locus YAL030W, strain snc1, active compounds read low 1 | S. cerevisiae deletion strains, locus YBL061C, strain skt5, active compounds read low 0.997 | S. cerevisiae deletion strains, locus YBR009C, strain hhf1, active compounds read low 1.01 | S. cerevisiae deletion strains, locus YBR023C, strain chs3, active compounds read low 0.999 | S. cerevisiae deletion strains, locus YBR171W, strain sec66, active compounds read low 1 | S. cerevisiae deletion strains, locus YBR231C, strain swc5, active compounds read low 0.999 | S. cerevisiae deletion strains, locus YBR279W, strain paf1, active compounds read low 1 | S. cerevisiae deletion strains, locus YCL011C, strain gbp2, active compounds read low 0.994 | S. cerevisiae deletion strains, locus YCL016C, strain dcc1, active compounds read low 0.997 | [1] 0.989 | S. cerevisiae deletion strains, locus YCL069W, strain vba3, active compounds read low 0.993 | S. cerevisiae deletion strains, locus YCR088W, strain abp1, active compounds read low 0.992 | S. cerevisiae deletion strains, locus YDL005C, strain med2, active compounds read low 0.984 | S. cerevisiae deletion strains, locus YDL040C, strain nat1, active compounds read low 0.997 | S. cerevisiae deletion strains, locus YDR001C, strain nth1, active compounds read low 0.993 | S. cerevisiae deletion strains, locus YDR069C, strain doa4, active compounds read low 0.997 | S. cerevisiae deletion strains, locus YDR137W, strain rgp1, active compounds read low 1 | S. cerevisiae deletion strains, locus YDR159W, strain sac3, active compounds read low 0.985 | S. cerevisiae deletion strains, locus YDR195W, strain ref2 0.968 | S. cerevisiae deletion strains, locus YDR297W, strain sur2, active compounds read low 1.01 | S. cerevisiae deletion strains, locus YDR334W, strain swr1, active compounds read low 0.991 | S. cerevisiae deletion strains, locus YDR335W, strain msn5, active compounds read low 0.997 | S. cerevisiae deletion strains, locus YDR392W, strain spt3, active compounds read low 0.976 | S. cerevisiae deletion strains, locus YEL003W, strain gim4, active compounds read low 0.995 | S. cerevisiae deletion strains, locus YEL037C, strain rad23, active compounds read low 0.993 | S. cerevisiae deletion strains, locus YEL061C, strain CIN8 (second series), active compounds read low 0.994 | S. cerevisiae deletion strains, locus YER015W, strain faa2, active compounds read low 0.995 | S. cerevisiae deletion strains, locus YER016W, strain bim1, active compounds read low 0.993 | S. cerevisiae deletion strains, locus YER111C, strain swi4, active compounds read low 1 | S. cerevisiae deletion strains, locus YER155C, strain BEM2 (second series), active compounds read low 0.993 | S. cerevisiae deletion strains, locus YFR010W, strain ubp6, active compounds read low 1.01 | S. cerevisiae deletion strains, locus YGL167C, strain pmr1, active compounds read low 0.989 | S. cerevisiae deletion strains, locus YGL173C, strain kem1, active compounds read low 1 | S. cerevisiae deletion strains, locus YGL227W, strain vid30, active compounds read low 0.992 | S. cerevisiae deletion strains, locus YGL240W, strain doc1, active compounds read low 0.984 | S. cerevisiae deletion strains, locus YGL253W, strain hxk2, active compounds read low 0.998 | S. cerevisiae deletion strains, locus YHR013C, strain ard1, active compounds read low 0.99 | S. cerevisiae deletion strains, locus YHR027C, strain rpn1, active compounds read low 0.986 | [2] 1.03 | S. cerevisiae deletion strains, locus YHR079C, strain IRE1, active compounds read low 1.04 | S. cerevisiae deletion strains, locus YHR142W, strain chs7, active compounds read low 0.991 | S. cerevisiae deletion strains, locus YJL092W, strain hpr5, active compounds read low 0.982 | S. cerevisiae deletion strains, locus YJL095W, strain BCK1 (second series), active compounds read low 0.994 | S. cerevisiae deletion strains, locus YJL095W, strain BCK1, active compounds read low 0.993 | S. cerevisiae deletion strains, locus YJL115W, strain asf1, active compounds read low 0.991 | S. cerevisiae deletion strains, locus YJL129C, strain trk1, active compounds read low 0.994 | S. cerevisiae deletion strains, locus YJL154C, strain vps35, active compounds read low 0.998 | S. cerevisiae deletion strains, locus YJL164C, strain tpk1, active compounds read low 0.982 | S. cerevisiae deletion strains, locus YJL166W, strain qcr8, active compounds read low 1 | [3] 0.989 | S. cerevisiae deletion strains, locus YJR066W, strain TOR1, active compounds read low 0.967 | S. cerevisiae deletion strains, locus YKL160W, strain elf1, active compounds read low 1 | S. cerevisiae deletion strains, locus YKR026C, strain gcn3, active compounds read low 0.977 | S. cerevisiae deletion strains, locus YKR091W, strain srl3, active compounds read low 0.997 | S. cerevisiae deletion strains, locus YLL001W, strain dnm1, active compounds read low 0.987 | S. cerevisiae deletion strains, locus YLL026W, active compounds read low 0.989 | S. cerevisiae deletion strains, locus YLL041C, strain sdh2, active compounds read low 0.997 | S. cerevisiae deletion strains, locus YLR027C, strain aat2, active compounds read low 1 | S. cerevisiae deletion strains, locus YLR113W, strain HOG1, active compounds read low 0.979 | S. cerevisiae deletion strains, locus YLR221C, strain rsa3, active compounds read low 1 | S. cerevisiae deletion strains, locus YLR258W, strain gsy2, active compounds read low 0.992 | S. cerevisiae deletion strains, locus YLR262C, strain YPT6 (second series), active compounds read low 1 | S. cerevisiae deletion strains, locus YLR320W, strain mms22, active compounds read low 0.968 | S. cerevisiae deletion strains, locus YLR342W, strain FKS1, active compounds read low 0.999 | S. cerevisiae deletion strains, locus YLR357W, strain rsc2, active compounds read low 0.994 | S. cerevisiae deletion strains, locus YLR370C, strain arc18, active compounds read low 0.998 | S. cerevisiae deletion strains, locus YLR384C, strain iki3, active compounds read low 0.982 | S. cerevisiae deletion strains, locus YML120C, strain ndi1, active compounds read low 1.01 | S. cerevisiae deletion strains, locus YMR058W, strain fet3, active compounds read low 1 | S. cerevisiae deletion strains, locus YMR125W, strain sto1, active compounds read low 0.981 | S. cerevisiae deletion strains, locus YMR129W, active compounds read low 1.01 | S. cerevisiae deletion strains, locus YMR205C, strain PFK2, active compounds read low 0.975 | S. cerevisiae deletion strains, locus YMR231W, strain pep5, active compounds read low 0.995 | S. cerevisiae deletion strains, locus YNL071W, strain lat1, active compounds read low 0.995 | S. cerevisiae deletion strains, locus YNL183C, strain NPR1, active compounds read low 0.96 | S. cerevisiae deletion strains, locus YNL209W, strain ssb2, active compounds read low 1 | S. cerevisiae deletion strains, locus YNL248C, strain rpa49, active compounds read low 0.996 | S. cerevisiae deletion strains, locus YNL322C, strain KRE1 (second series), active compounds read low 0.99 | S. cerevisiae deletion strains, locus YNR049C, strain mso1, active compounds read low 0.995 | S. cerevisiae deletion strains, locus YOR001W, strain rrp6, active compounds read low 1 | S. cerevisiae deletion strains, locus YOR070C, strain gyp1, active compounds read low 1 | S. cerevisiae deletion strains, locus YOR080W, strain dia2, active compounds read low 0.989 | S. cerevisiae deletion strains, locus YOR083W, strain WHI5, active compounds read low 1 | S. cerevisiae deletion strains, locus YOR106W, strain vam3, active compounds read low 1.02 | S. cerevisiae deletion strains, locus YOR231W, strain MKK1, active compounds read low 1.04 | S. cerevisiae deletion strains, locus YOR265W, strain rbl2, active compounds read low 1 | S. cerevisiae deletion strains, locus YOR270C, strain vph1, active compounds read low 0.977 | S. cerevisiae deletion strains, locus YOR290C, strain snf2, active compounds read low 0.979 | S. cerevisiae deletion strains, locus YPL051W, strain arl3, active compounds read low 1 | S. cerevisiae deletion strains, locus YPL078C, strain atp4, active compounds read low 0.991 | S. cerevisiae deletion strains, locus YPL106C, strain sse1, active compounds read low 1 | S. cerevisiae deletion strains, locus YPL240C, strain hsp82, active compounds read low 1.01 | S. cerevisiae deletion strains, locus YPL256C, strain CLN2, active compounds read low 1.03

Cc1nn(Cc2ccccc2Cl)c(=N)s1
inactive: S. cerevisiae deletion strains, locus YAL013W, strain DEP1, active compounds read low 1.01 | S. cerevisiae deletion strains, locus YBR229C, strain ROT2, active compounds read low 0.999 | [1] 0.992 | S. cerevisiae deletion strains, locus YDL101C, strain DUN1, active compounds read low 0.991 | S. cerevisiae deletion strains, locus YDL134C, strain PPH21, active compounds read low 0.978 | S. cerevisiae deletion strains, locus YDR150W, strain NUM1, active compounds read low 0.971 | S. cerevisiae deletion strains, locus YEL061C, strain CIN8, active compounds read low 1.02 | S. cerevisiae deletion strains, locus YGR078C, strain PAC10, active compounds read low 0.997 | S. cerevisiae deletion strains, locus YGR229C, strain SMI1, active compounds read low 0.985 | [2] 0.959 | S. cerevisiae deletion strains, locus YHR087W, strain rtc3, active compounds read low 0.972 | [3] 0.995 | S. cerevisiae deletion strains, locus YJR043C, strain POL32, active compounds read low 0.991 | S. cerevisiae deletion strains, locus YJR075W, strain HOC1, active compounds read low 0.99 | S. cerevisiae deletion strains, locus YLR039C, strain RIC1, active compounds read low 0.939 | S. cerevisiae deletion strains, locus YLR058C, strain SHM2 (second series), active compounds read low 1.01 | S. cerevisiae deletion strains, locus YLR085C, strain ARP6, active compounds read low 1.03 | S. cerevisiae deletion strains, locus YLR262C, strain YPT6, active compounds read low 0.954 | S. cerevisiae deletion strains, locus YML094W, strain GIM5, active compounds read low 1.04 | S. cerevisiae deletion strains, locus YMR219W, strain ESC1, active compounds read low 0.998 | S. cerevisiae deletion strains, locus YMR263W, strain SAP30, active compounds read low 1 | S. cerevisiae deletion strains, locus YMR307W, strain GAS1, active compounds read low 0.981 | S. cerevisiae deletion strains, locus YNL153C, strain GIM3, active compounds read low 1.02 | S. cerevisiae deletion strains, locus YNL298W, strain CLA4 (second series), active compounds read low 0.932 | S. cerevisiae deletion strains, locus YNL322C, strain KRE1, active compounds read low 0.985 | S. cerevisiae deletion strains, locus YNR030W, strain Alg12, active compounds read low 0.988 | S. cerevisiae deletion strains, locus YOL006C, strain TOP1, active compounds read low 0.939 | S. cerevisiae deletion strains, locus YPL055C, strain LGE1, active compounds read low 1.06 | S. cerevisiae deletion strains, locus YPL241C, strain CIN2, active compounds read low 0.993 | S. cerevisiae deletion strains, locus YPR135W, strain CTF4, active compounds read low 0.972 | S. cerevisiae strains, strain wild type, active compounds read low 0.96

From PubChem BioAssay AID1159580 (chemical genetic matrix, 2015)
